# Laboratory results taken from PMC7819943, “Rice protein-binding microarrays: a tool to detect cis-acting elements near promoter regions in rice”.
# Whole data set: some 39,000 sequences, median “fluorescence intensity (a.u.)” near 4,300, cut for the highest 2% near 39,000. The sample as a whole holds a higher share of the highest values than the screen did.
# Target: T1, OsSMF1 (Oryza sativa, UniProt Q6ZLB0 1-436)
# T1 sequence: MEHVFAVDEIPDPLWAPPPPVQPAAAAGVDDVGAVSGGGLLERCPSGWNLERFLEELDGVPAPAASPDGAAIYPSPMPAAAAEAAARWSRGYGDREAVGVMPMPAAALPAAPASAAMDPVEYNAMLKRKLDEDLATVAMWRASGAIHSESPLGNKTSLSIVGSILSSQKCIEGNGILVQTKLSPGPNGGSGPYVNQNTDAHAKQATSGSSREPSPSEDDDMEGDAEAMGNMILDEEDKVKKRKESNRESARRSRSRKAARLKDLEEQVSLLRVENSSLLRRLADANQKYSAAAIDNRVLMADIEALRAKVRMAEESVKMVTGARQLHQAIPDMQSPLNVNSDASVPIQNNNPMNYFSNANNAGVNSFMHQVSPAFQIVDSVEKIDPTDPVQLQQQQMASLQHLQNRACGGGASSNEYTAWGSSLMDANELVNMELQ
# Experiment: protein-binding microarray (RPBM); PBS, 2% BSA, 51.3 ng/ul salmon testes DNA, 50 uM zinc acetate, 200 nM TF, 25 C, 1 h; high values mean tight binding
# Details: protein: recombinant; tags: N-terminal polyhistidine and DsRed monomer fusion (pET32a); chain copies: 2; label: CyDye5-dUTP incorporated in the synthesized complementary strand; 3' TTTTT single-stranded linker to array surface; dsDNA, one strand shown
# In short: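 In PBS with 2% BSA, salmon testes DNA and 50 µM zinc acetate, 200 nM protein was incubated on a custom Agilent array at 25 °C for 1 h and then washed off. The array had been made double-stranded by primer extension with Cy5-dUTP and blocked with 2% BSA. The proteins were transcription factors fused N-terminally to polyhistidine and DsRed, expressed in E. coli BL21-CodonPlus and purified on Ni–NTA. The binding signal is per-feature fluorescence intensity (arbitrary units) from an Axon 4000B scanner.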
row,Sequence,binding signal
1,ATCTACTGATTTACAACCTCCTTAATTAACAAGCACGGGTCGGAGTCACCTAGTGCAG,24600 fluorescence intensity (a.u.)
2,TATCCAAAATTTCATCCAACTCTTGTGGGAGAAACGGACACGGAGTCACCTAGTGCAG,39500 fluorescence intensity (a.u.)
3,AGCTGGACAAGATCGGAATAGTAGGCCAGGCCCAAAGCAACGGAGTCACCTAGTGCAG,49400 fluorescence intensity (a.u.)
4,TCAAGATCCAACAGCTTGTCTCGTGCTCGTCACAGCTTCTCGGAGTCACCTAGTGCAG,3230 fluorescence intensity (a.u.)
5,CCGGCCACCGCCCTCCCGCCGCACGGGCCACCGGCCACCGCGGAGTCACCTAGTGCAG,3460 fluorescence intensity (a.u.)
6,AGCTTTTCTTTTCTACACAAAGGGAAGGGAAAGAAGAAACCGGAGTCACCTAGTGCAG,37800 fluorescence intensity (a.u.)
7,ATGTCTTAAGCAAGTTTTGACATCCTCATTACAGTGCGGCCGGAGTCACCTAGTGCAG,3390 fluorescence intensity (a.u.)
8,CTCGATCACACACGGTGTCACAGTCACAGGTGCATTGACGCGGAGTCACCTAGTGCAG,7140 fluorescence intensity (a.u.)
9,AAGAAGAAGACGACGACGTGGCGAGCCAAGTAGCAGCAAACGGAGTCACCTAGTGCAG,3620 fluorescence intensity (a.u.)
10,AAACAGAGGGGAAGAGAGAGGATCGTCGTCGACGATGATGCGGAGTCACCTAGTGCAG,3200 fluorescence intensity (a.u.)
11,CTTGGCCGTGGCCGCTGACATGGCATCACCTCATCCGCAACGGAGTCACCTAGTGCAG,4320 fluorescence intensity (a.u.)
12,TTTTAATTCAAATGCCACCTAAGCGCCACGTCAACCCTATCGGAGTCACCTAGTGCAG,23500 fluorescence intensity (a.u.)
13,TAAGATCACCTATAGATATATCATTCCAAGTCATAGATTGCGGAGTCACCTAGTGCAG,6060 fluorescence intensity (a.u.)
14,GGACGGTTTCGCTGATGTGGCGCCTACGTGGCATCCTAATCGGAGTCACCTAGTGCAG,20300 fluorescence intensity (a.u.)
15,GGCCTGTCGTACAAGCCGCTTTGCTTGGGCATACAAGCAACGGAGTCACCTAGTGCAG,65100 fluorescence intensity (a.u.)
16,CTCCTGGTACGCCTCGCTCAGCTCGTCCACCGTCGCCTCCCGGAGTCACCTAGTGCAG,3750 fluorescence intensity (a.u.)
17,AGATCGACACGTTAGTCTACACACCTATGCGTGCCTATGCCGGAGTCACCTAGTGCAG,3580 fluorescence intensity (a.u.)
18,GGGCAGCGTGTACAAGCCGGACAACGTGTCGCCGCCGGAGCGGAGTCACCTAGTGCAG,3340 fluorescence intensity (a.u.)
19,GTCACCTAAGTGCCATGTCAACGCCACGTGGAAAGAAGACCGGAGTCACCTAGTGCAG,25100 fluorescence intensity (a.u.)
20,CCTATTCCTTGTCACTATGACACCGTCATATATCTATGCACGGAGTCACCTAGTGCAG,3420 fluorescence intensity (a.u.)
21,CATAGTGCAGGGGAGAAGCCAGGGAAGAGGGAGGTGACGTCGGAGTCACCTAGTGCAG,3290 fluorescence intensity (a.u.)
22,CGCAGCAAGCGTCACGTCACCAACTGTTTGCTCCAACTGTCGGAGTCACCTAGTGCAG,9370 fluorescence intensity (a.u.)
23,CATGAGGAGGATGCTGACGTCTCGAGGTGAAGGCCGCAATCGGAGTCACCTAGTGCAG,4970 fluorescence intensity (a.u.)
24,GATCTGACCTCCTCAGCCTCCTTCCCCAACTGTTCCACGCCGGAGTCACCTAGTGCAG,44800 fluorescence intensity (a.u.)
25,TTCGCGCGCCACCTCCTCGCGCTCGCCTGCTTCTTCTCCCCGGAGTCACCTAGTGCAG,3380 fluorescence intensity (a.u.)
26,GAGAGGAGGAAGACAGAGAGGAGAGATGAGATAGGATCAACGGAGTCACCTAGTGCAG,46200 fluorescence intensity (a.u.)
27,TCCATACATTATTGACGTAATCATAAATATACATCCATGTCGGAGTCACCTAGTGCAG,3360 fluorescence intensity (a.u.)

row,Sequence,binding signal
1,GAAAGTTGCTGCGAACATACGTGATGACGCGACTAAAGCTCGGAGTCACCTAGTGCAG,5210 fluorescence intensity (a.u.)
2,CACCAAACCCCAACCCACCTCCAGGTCATCCACCCACATCCGGAGTCACCTAGTGCAG,3900 fluorescence intensity (a.u.)
3,GTGTGAAAAGATGCTGGCCCAATTAATTTGCGCGCGTCATCGGAGTCACCTAGTGCAG,48700 fluorescence intensity (a.u.)
4,CCCCTCCGCCTCGTCCCCATCGGCCACTGCCACCACCGCCCGGAGTCACCTAGTGCAG,3700 fluorescence intensity (a.u.)
5,AGGGGCCACACCGACCCTCCACGTCATCGTCCACGTCACCCGGAGTCACCTAGTGCAG,40900 fluorescence intensity (a.u.)
6,TTGGATGTTTGCCGTGGACAAGTGCTAACTGTCAAAACCCCGGAGTCACCTAGTGCAG,34900 fluorescence intensity (a.u.)
7,ACGATATGACGGAAAAGTTGGAAGTTTGTGTGTAGAAAAGCGGAGTCACCTAGTGCAG,3140 fluorescence intensity (a.u.)
8,GATCGTACATGTTCACATAAACACCCACGACACTACCCTACGGAGTCACCTAGTGCAG,18400 fluorescence intensity (a.u.)
9,GCACCAGCGGTCCTCAAACTTGTAAGGGTGTGTCATCTAGCGGAGTCACCTAGTGCAG,3660 fluorescence intensity (a.u.)
10,ATTAAGCACTACGTCAGATATGATTGGCCATCATTGCATTCGGAGTCACCTAGTGCAG,3150 fluorescence intensity (a.u.)
11,CCTGCATGCGTGGCTGCGCTCACTGTCGTTATTTGCTTTACGGAGTCACCTAGTGCAG,5080 fluorescence intensity (a.u.)
12,CGGCCGTGTTAAGCCTCTTCCAAAGTCAGCTGAGTTGTGCCGGAGTCACCTAGTGCAG,5460 fluorescence intensity (a.u.)
13,TCTCTTTCTTTATTTCTTTAAAATATATTTATAGTTGTCTCGGAGTCACCTAGTGCAG,3490 fluorescence intensity (a.u.)
14,ATACAAGACAAATCGATTAACATAAGATCGATATATCGCTCGGAGTCACCTAGTGCAG,24700 fluorescence intensity (a.u.)
15,ATGAATGACCCTGCGACAACAAACCACATCATATCATGCGCGGAGTCACCTAGTGCAG,3740 fluorescence intensity (a.u.)
16,TCCAAATCCTATGAAATTCCTATGGAAATCCACGTTGCATCGGAGTCACCTAGTGCAG,7670 fluorescence intensity (a.u.)
17,ATTTCAATGTCAAGATGAGAAGGGAATTTAAGAGCCTGCACGGAGTCACCTAGTGCAG,22800 fluorescence intensity (a.u.)
18,TGGTTCAAAATGTAAACATTAGTTAAATGGTGATCCAAAGCGGAGTCACCTAGTGCAG,49900 fluorescence intensity (a.u.)
19,CAGCAGCAGCAGCAGCCGCCGCCTCCGTCCGTCCGTCCGTCGGAGTCACCTAGTGCAG,3230 fluorescence intensity (a.u.)
20,TGCGGACTACGTCAAGCTGACGTCATCTCCGACCCGACCTCGGAGTCACCTAGTGCAG,54000 fluorescence intensity (a.u.)
21,GAGGCCGGGGTCGGGGCGAGCGAGGCGAGAGGGGAGGAGGCGGAGTCACCTAGTGCAG,4480 fluorescence intensity (a.u.)
22,AGCGGACGCGCGGTATGGTCGATGGATGATGACACACGGTCGGAGTCACCTAGTGCAG,5210 fluorescence intensity (a.u.)
23,CCCCATCCTAGATGGAACAACCACGTCATCTCATGGGTGACGGAGTCACCTAGTGCAG,14800 fluorescence intensity (a.u.)
24,ATTGACGCGCCTCGGTATTACCTCACTAGCTGCGTCATTGCGGAGTCACCTAGTGCAG,6460 fluorescence intensity (a.u.)
25,TTTGGTGCGAGCGAAATACCAGGATCTTTATACACATAGCCGGAGTCACCTAGTGCAG,58000 fluorescence intensity (a.u.)
26,CGGCGTGGCCGCTGCGTCACGGGCGACTGCGCCAGCGTGCCGGAGTCACCTAGTGCAG,5890 fluorescence intensity (a.u.)
27,CGGCACCACCAGTTGTCCGGCATGCGATGTGGTACCGAGACGGAGTCACCTAGTGCAG,49300 fluorescence intensity (a.u.)
